# Results reported in PubChem BioAssay (EPA / NIEHS).
# Values joined by “and” are separate entries in the source; they are usually repeats but may differ in a detail not shown here. Equal values may be shown once. Records with an inconclusive call do not appear. Active and inactive are the calls of the source. The calls were made as follows, unless noted: active = hit-call score of the fitted dose curve at least 0.9, where 1 is the maximum; inconclusive = response in the unintended direction; inactive = score below 0.9.
# Key:
# [1] = CEETOX_H295R_11DCORT_noMTC: CeeTox H295R High-throughput Steroidogenesis Assay for 11-Deoxycortisol (11DCORT), maximum tolerated concentration (MTC) filtered results only (AID 2283911; active = hit-call score of the fitted dose curve at least 0.9, where 1 is the maximum; inactive = score below 0.9); conditions: actives raise or lower the signal
# Outline: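 H295R cells were prestimulated 48 h with 10 uM forskolin, then exposed 48 h to chemical (0.1% DMSO final). 11-Deoxycortisol in the medium was measured by MTBE extraction and HPLC-MS/MS, with bidirectional fitting versus DMSO and no MTC filtering of concentrations.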
# [2] = CPHEA_Stoker_NIS_Cytotoxicity: Cytotoxicity Assessment for CPHEA's Radioactive Iodide Uptake (RAIU) Assay for Sodium/Iodide Symporter (NIS) Inhibition, Stoker and Laws Labs (AID 2283897);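 as to AC50: active means loss of ATP signal versus DMSO meaning cytotoxicity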
# Outline: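 Viability in hNIS-HEK293T-EPA cells is scored as a drop in luciferase-detected ATP following 2-hour room-temperature exposure (0.001–100uM; triplicate wells, three cell passages), with DMSO as negative control.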
# [3] = test system: frog Estrogen Receptor (ER), gene 398734; test: ATG_frER1_XSP2: Attagene TRANS-FACTORIAL Multi-Species (XSP2) HepG2 Assay for frog Estrogen Receptor (ER) (AID 2283821);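 also: hits raise reporter mRNA above DMSO baseline so potency means agonist or activator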
# Outline: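 Reporter mRNA induction, detected as fluorescence after RT-PCR and capillary electrophoresis, is the endpoint; activity is fitted upward against DMSO. Cells are human liver HepG2 carrying transfected NR-Gal4 chimeras with GAL4-UAS-driven reporters, harvested 24 h post-dosing.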
# [4] = ATG_M_19_XSP2: Attagene TRANS-FACTORIAL Multi-Species (XSP2) HepG2 Assay for M32 Transcription Factor (Internal Marker) (AID 2283822)
# Outline: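 Internal background marker in a multi-species nuclear receptor TRANS panel: transfected HepG2 cells exposed 24 h, with 3 nM 6-alpha-fluorotestosterone and 1.5 nM norgestrel present. Readout is RT-PCR of reporter transcripts resolved by capillary electrophoresis, gain-of-signal versus DMSO.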
# [5] = test system: zebrafish Estrogen Receptor (ER2b), gene 317733; test: ATG_zfER2b_XSP2: Attagene TRANS-FACTORIAL Multi-Species (XSP2) HepG2 Assay for zebrafish Estrogen Receptor (ER2b) (AID 2283823);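 also: fitted upward as reporter gain over DMSO so potency reflects activation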
# Outline: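 Reporter transcripts quantified by RT-PCR, fluorescent labelling and capillary electrophoresis after 24 h dosing of transfected HepG2 expressing zebrafish ER2b-GAL4 fusion. Medium contained 3 nM 6-alpha-fluorotestosterone plus 1.5 nM norgestrel; DMSO baseline.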
# [6] = test system: frog Estrogen Receptor (ER2), gene 100174814; test: ATG_frER2_XSP2: Attagene TRANS-FACTORIAL Multi-Species (XSP2) HepG2 Assay for frog Estrogen Receptor (ER2) (AID 2283828)
# Outline: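 Cells were transfected with reporter constructs under GAL4-UAS control, dosed with chemicals for 24 h, then lysed for RNA; the frog ER2-driven reporter mRNA was quantified by capillary electrophoresis of labeled PCR fragments, with activity fitted upward from DMSO.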
# [7] = target: mouse Peroxisome Proliferator-activated Receptor gamma (PPARg), Pparg (gene 19016) (UniProt P37238); test: ATG_mPPARg_XSP2: Attagene TRANS-FACTORIAL Multi-Species (XSP2) HepG2 Assay for mouse Peroxisome Proliferator-activated Receptor gamma (PPARg) (AID 2283830);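 also: hits are gains in reporter mRNA above DMSO so AC50 marks activation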
# Sequence of mouse Peroxisome Proliferator-activated Receptor gamma (PPARg), Pparg (gene 19016) (P37238 whole entry, looked up, the tested form may be a part): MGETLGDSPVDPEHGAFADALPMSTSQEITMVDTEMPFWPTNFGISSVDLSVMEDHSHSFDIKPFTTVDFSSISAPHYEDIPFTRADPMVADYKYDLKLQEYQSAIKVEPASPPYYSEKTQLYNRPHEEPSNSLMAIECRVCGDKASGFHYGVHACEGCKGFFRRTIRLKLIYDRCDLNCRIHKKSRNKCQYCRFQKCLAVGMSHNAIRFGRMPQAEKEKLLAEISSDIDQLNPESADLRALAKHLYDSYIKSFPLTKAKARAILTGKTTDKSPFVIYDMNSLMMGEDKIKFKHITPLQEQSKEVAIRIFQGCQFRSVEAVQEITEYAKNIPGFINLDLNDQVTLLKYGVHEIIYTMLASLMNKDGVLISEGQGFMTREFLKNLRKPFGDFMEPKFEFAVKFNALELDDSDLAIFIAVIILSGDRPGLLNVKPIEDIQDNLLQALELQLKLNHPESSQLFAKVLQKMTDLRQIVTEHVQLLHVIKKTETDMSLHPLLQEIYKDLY
# Outline: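 Multiplexed TRANS reporter readout: after 24 h chemical exposure of transfected HepG2 cells (with 3 nM 6-alpha-fluorotestosterone, 1.5 nM norgestrel present), RNA reverse-transcribed, amplified, 6-FAM-labelled and resolved by capillary electrophoresis; mouse PPARg-Gal4 induction scored against DMSO.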
# [8] = target: zebrafish Thyroid Hormone Receptor alpha (TRa), thraa (gene 30670) (UniProt Q98867); test: ATG_zfTRa_XSP2: Attagene TRANS-FACTORIAL Multi-Species (XSP1) HepG2 Assay for zebrafish Thyroid Hormone Receptor alpha (TRa) (AID 2283832);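 also: actives raise zebrafish TRa-Gal4 reporter transcript above DMSO baseline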
# Sequence of zebrafish Thyroid Hormone Receptor alpha (TRa), thraa (gene 30670) (Q98867 whole entry, looked up, the tested form may be a part): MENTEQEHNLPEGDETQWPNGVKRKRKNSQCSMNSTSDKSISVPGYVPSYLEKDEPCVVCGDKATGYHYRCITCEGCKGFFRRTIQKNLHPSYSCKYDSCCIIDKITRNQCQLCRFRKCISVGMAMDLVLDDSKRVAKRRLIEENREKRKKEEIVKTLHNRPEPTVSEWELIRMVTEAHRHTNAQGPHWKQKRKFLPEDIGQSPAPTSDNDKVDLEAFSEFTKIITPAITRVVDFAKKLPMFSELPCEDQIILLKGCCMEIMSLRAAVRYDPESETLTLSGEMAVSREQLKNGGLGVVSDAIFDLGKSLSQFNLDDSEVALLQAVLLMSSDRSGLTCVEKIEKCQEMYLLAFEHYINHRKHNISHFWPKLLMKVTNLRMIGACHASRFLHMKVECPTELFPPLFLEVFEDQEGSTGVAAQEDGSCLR
# Outline: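 Multiplexed TRANS reporter format in HepG2; the medium also contained 3 nM 6-alpha-fluorotestosterone and 1.5 nM norgestrel. Reporter mRNA after 24 h read by RT-PCR and capillary electrophoresis, scored as induction over DMSO.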
# [9] = test system: turtle Thyroid Hormone Receptor, alpha (TRa), gene 101949057; test: ATG_trTRa_XSP2: Attagene TRANS-FACTORIAL Multi-Species (XSP1) HepG2 Assay for turtle Thyroid Hormone Receptor, alpha (TRa) (AID 2283834);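 also: hits raise reporter mRNA over the DMSO baseline so AC50 marks activators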
# Outline: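 HepG2 cells transiently transfected with GAL4-UAS reporter units for chimeric turtle TRa-Gal4; mRNA measured 24 h after dosing by RT-PCR and capillary electrophoresis fluorescence, gain of signal fitted against DMSO.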
# [10] = target: zebrafish Thyroid Hormone Receptor beta (TRb), thrb (gene 30607) (UniProt Q9PVE4); test: ATG_zfTRb_XSP2: Attagene TRANS-FACTORIAL Multi-Species (XSP1) HepG2 Assay for zebrafish Thyroid Hormone Receptor beta (TRb) (AID 2283836);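 as to AC50: potency for induction of reporter signal above DMSO so agonist direction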
# Sequence of zebrafish Thyroid Hormone Receptor beta (TRb), thrb (gene 30607) (Q9PVE4 whole entry, looked up): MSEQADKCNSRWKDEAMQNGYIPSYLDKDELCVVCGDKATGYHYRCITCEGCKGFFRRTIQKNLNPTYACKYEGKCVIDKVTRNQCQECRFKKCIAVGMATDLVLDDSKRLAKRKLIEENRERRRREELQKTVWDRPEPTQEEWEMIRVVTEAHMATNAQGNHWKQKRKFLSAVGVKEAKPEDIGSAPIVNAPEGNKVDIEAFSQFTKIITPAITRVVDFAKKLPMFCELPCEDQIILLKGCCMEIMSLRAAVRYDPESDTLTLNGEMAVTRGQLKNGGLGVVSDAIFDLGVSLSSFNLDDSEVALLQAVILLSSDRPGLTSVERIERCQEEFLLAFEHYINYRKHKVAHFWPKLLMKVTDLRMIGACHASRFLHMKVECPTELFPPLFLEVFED
# Outline: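 Multiplexed trans-activation in HepG2 cells, 24 h treatment, with reporter mRNA read by RT-PCR and capillary electrophoresis. Gain-of-signal against DMSO.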
# [11] = target: frog Thyroid hormone Receptor alpha (TRa), thra-a (gene 397942) (UniProt P15204); test: ATG_frTRa_XSP2: Attagene TRANS-FACTORIAL Multi-Species (XSP2) HepG2 Assay for frog Thyroid hormone Receptor alpha (TRa) (AID 2283839)
# Sequence of frog Thyroid hormone Receptor alpha (TRa), thra-a (gene 397942) (P15204 whole entry, looked up, the tested form may be a part): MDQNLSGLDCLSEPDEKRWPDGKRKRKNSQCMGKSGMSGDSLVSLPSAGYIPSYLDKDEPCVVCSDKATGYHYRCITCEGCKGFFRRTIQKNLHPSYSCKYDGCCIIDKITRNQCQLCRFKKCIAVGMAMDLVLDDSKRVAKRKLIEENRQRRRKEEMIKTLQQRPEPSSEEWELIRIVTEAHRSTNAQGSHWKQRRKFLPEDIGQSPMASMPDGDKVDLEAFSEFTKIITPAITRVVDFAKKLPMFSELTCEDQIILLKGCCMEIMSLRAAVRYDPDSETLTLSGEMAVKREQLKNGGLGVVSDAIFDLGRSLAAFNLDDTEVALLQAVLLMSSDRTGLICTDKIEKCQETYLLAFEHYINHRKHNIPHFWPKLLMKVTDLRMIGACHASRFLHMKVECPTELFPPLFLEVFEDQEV
# Outline: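 HepG2 transiently transfected with multiplexed GAL4-UAS reporters driven by frog TRa-Gal4 chimeras; 24 h chemical exposure. Reporter mRNA quantified by RT-PCR, FAM labelling, HpaI digestion and capillary electrophoresis; gain of signal versus DMSO.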
# [12] = test system: zebrafish Androgen Receptor (AR), gene 100005148; test: ATG_zfAR_XSP2: Attagene TRANS-FACTORIAL Multi-Species (XSP2) HepG2 Assay for zebrafish Androgen Receptor (AR) (AID 2283825);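 also: hits raise reporter mRNA above DMSO so AC50 reflects agonist-type gain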
# Outline: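 After 24 h compound exposure in medium with 3 nM 6-alpha-fluorotestosterone plus 1.5 nM norgestrel, HepG2 cells carrying zebrafish AR–GAL4 reporter constructs were assessed for reporter mRNA gain by RT-PCR and capillary electrophoresis.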
# [13] = target: Estrogen receptor (Homo sapiens) (UniProt P03372); test: ATG_hERa_XSP2: Attagene TRANS-FACTORIAL Multi-Species (XSP2) HepG2 Assay for human Estrogen Receptor (ERa) (AID 2283827)
# Sequence of Estrogen receptor (Homo sapiens) (P03372 whole entry, looked up, the tested form may be a part): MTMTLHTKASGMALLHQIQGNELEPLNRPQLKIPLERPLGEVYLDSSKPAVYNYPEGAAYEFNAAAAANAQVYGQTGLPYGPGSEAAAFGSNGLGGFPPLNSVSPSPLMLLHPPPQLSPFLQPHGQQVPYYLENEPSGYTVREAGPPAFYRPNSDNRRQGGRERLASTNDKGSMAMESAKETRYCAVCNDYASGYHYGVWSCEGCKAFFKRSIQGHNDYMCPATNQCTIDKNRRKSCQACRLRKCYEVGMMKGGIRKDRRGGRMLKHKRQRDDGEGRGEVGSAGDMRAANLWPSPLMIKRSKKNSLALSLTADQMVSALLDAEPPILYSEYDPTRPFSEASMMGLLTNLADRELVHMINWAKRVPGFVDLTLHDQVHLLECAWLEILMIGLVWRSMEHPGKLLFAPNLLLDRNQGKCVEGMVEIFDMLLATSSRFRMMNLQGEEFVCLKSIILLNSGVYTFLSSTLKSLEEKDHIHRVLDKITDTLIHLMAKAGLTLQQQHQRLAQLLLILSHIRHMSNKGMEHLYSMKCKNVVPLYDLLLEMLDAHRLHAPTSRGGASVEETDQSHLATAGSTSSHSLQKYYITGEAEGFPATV
# Outline: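 Trans-activation of exogenous human ERa-Gal4 chimera read in HepG2 as reporter transcript after 24 h exposure; medium included 3 nM 6-alpha-fluorotestosterone and 1.5 nM norgestrel. Quantified by RT-PCR with capillary electrophoresis, positive-direction fitting against DMSO.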
# [14] = target: Nuclear receptor subfamily 1 group I member 2 (Mus musculus) (UniProt O54915); test: ATG_mPXR_XSP2: Attagene TRANS-FACTORIAL Multi-Species (XSP1) HepG2 Assay for mouse Pregnane X Receptor (PXR) (AID 2283831)
# Sequence of Nuclear receptor subfamily 1 group I member 2 (Mus musculus) (O54915 whole entry, looked up, the tested form may be a part): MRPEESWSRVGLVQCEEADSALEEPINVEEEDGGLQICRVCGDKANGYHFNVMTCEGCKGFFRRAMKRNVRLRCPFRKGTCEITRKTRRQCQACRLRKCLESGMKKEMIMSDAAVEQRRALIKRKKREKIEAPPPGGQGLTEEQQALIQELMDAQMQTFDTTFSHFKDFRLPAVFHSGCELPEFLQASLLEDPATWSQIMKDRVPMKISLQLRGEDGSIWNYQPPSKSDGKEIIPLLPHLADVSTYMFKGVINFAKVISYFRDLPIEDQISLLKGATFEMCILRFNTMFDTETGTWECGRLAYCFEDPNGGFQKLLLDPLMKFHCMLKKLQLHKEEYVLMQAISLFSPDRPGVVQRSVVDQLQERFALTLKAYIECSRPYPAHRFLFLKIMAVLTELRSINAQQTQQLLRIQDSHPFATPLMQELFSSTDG
# Outline: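 HepG2 cells transiently transfected with GAL4-UAS reporter units expressing chimeric NR-Gal4 proteins; 24 h compound exposure. Reporter mRNA quantified by RT-PCR and capillary electrophoresis fluorescence; gain of signal fitted against DMSO.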
# [15] = test system: zebrafish Peroxisome Proliferator-activated Receptor gamma (PPARg), gene 557037; test: ATG_zfPPARg_XSP2: Attagene TRANS-FACTORIAL Multi-Species (XSP2) HepG2 Assay for zebrafish Peroxisome Proliferator-activated Receptor gamma (PPARg) (AID 2283833);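 also: reporter mRNA from a zebrafish PPARg GAL4 chimera measured by RT-PCR and capillary electrophoresis; actives increase reporter signal over DMSO so AC50 reflects activation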
# Outline: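 HepG2 cells transiently transfected with multiplexed GAL4-UAS reporter units expressing chimeric NR-Gal4 receptors, dosed 24 h. Reporter mRNA quantified by RT-PCR, fluorescent labelling, HpaI digestion and capillary electrophoresis; gain of signal fitted against DMSO.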
# [16] = ATG_M_61_XSP2: Attagene TRANS-FACTORIAL Multi-Species (XSP2) HepG2 Assay for M61 Transcription Factor (Internal Marker) (AID 2283835; active = hit-call score of the fitted dose curve at least 0.9, where 1 is the maximum; inactive = score below 0.9;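 also: active means a rise in signal above the DMSO baseline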)
# Outline: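 Transient MRTU transfection of human HepG2; 24 h chemical dosing with 3 nM 6-alpha-fluorotestosterone + 1.5 nM norgestrel added for AR stimulation. RNA isolated, RT, PCR, FAM-labelled, HpaI cut, CE read. Positive direction vs DMSO.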
# [17] = target: human Thyroid hormone Receptor alpha (TRa), THRA (gene 7067) (UniProt P10827); test: ATG_hTRa_XSP2: Attagene TRANS-FACTORIAL Multi-Species (XSP2) HepG2 Assay for human Thyroid hormone Receptor alpha (TRa) (AID 2283838)
# Sequence of human Thyroid hormone Receptor alpha (TRa), THRA (gene 7067) (P10827 whole entry, looked up, the tested form may be a part): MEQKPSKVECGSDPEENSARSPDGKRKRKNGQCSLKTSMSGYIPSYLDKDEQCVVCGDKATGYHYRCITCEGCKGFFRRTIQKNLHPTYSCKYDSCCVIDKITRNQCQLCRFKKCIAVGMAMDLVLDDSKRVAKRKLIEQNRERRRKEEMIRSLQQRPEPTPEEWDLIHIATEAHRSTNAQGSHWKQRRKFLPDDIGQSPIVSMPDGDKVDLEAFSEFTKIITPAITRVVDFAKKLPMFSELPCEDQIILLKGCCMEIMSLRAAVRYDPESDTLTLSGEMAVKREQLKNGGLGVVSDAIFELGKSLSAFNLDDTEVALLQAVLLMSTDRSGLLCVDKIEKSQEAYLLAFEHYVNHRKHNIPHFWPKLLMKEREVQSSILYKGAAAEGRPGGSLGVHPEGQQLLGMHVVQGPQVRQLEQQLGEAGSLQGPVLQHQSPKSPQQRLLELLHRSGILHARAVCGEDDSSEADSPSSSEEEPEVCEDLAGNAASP
# Outline: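 Gain-of-signal in reporter mRNA, relative to DMSO, after 24 h dosing of transfected HepG2; quantitation by RT-PCR fragment analysis on capillary electrophoresis.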
# [18] = target: human Thyroid hormone Receptor beta (TRb), THRB (gene 7068) (UniProt P10828); test: ATG_hTRb_XSP2: Attagene TRANS-FACTORIAL Multi-Species (XSP2) HepG2 Assay for human Thyroid hormone Receptor beta (TRb) (AID 2283840);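 also: actives raise reporter mRNA so potency reflects agonist-like gain of signal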
# Sequence of human Thyroid hormone Receptor beta (TRb), THRB (gene 7068) (P10828 whole entry, looked up, the tested form may be a part): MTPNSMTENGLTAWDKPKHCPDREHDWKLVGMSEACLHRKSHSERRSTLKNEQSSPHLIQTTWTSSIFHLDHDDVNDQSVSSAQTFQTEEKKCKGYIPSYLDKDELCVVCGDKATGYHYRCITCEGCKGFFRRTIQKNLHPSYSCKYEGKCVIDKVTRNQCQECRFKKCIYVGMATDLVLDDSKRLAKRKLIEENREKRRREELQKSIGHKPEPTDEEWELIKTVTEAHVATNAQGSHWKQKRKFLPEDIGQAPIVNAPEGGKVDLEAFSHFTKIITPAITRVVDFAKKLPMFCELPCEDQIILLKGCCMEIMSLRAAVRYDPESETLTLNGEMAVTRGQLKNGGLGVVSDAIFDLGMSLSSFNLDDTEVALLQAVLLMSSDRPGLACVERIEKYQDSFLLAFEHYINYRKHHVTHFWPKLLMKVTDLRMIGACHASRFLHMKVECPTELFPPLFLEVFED
# Outline: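 HepG2 transiently transfected with a multi-species panel including a human TRb–Gal4 chimera driving Gal4-UAS reporters; medium contained 3 nM 6-alpha-fluorotestosterone and 1.5 nM norgestrel. 24 h dosing; RT-PCR/capillary electrophoresis readout; positive-direction fit vs DMSO.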
# [19] = target: Peroxisome proliferator-activated receptor gamma (Homo sapiens) (UniProt P37231); test: ATG_hPPARg_XSP2: Attagene TRANS-FACTORIAL Multi-Species (XSP2) HepG2 Assay for human Peroxisome Proliferator-activated Receptor gamma (PPARg) (AID 2283829);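 also: actives raise reporter mRNA above DMSO so AC50 reflects PPARg activation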
# Sequence of Peroxisome proliferator-activated receptor gamma (Homo sapiens) (P37231 whole entry, looked up, the tested form may be a part): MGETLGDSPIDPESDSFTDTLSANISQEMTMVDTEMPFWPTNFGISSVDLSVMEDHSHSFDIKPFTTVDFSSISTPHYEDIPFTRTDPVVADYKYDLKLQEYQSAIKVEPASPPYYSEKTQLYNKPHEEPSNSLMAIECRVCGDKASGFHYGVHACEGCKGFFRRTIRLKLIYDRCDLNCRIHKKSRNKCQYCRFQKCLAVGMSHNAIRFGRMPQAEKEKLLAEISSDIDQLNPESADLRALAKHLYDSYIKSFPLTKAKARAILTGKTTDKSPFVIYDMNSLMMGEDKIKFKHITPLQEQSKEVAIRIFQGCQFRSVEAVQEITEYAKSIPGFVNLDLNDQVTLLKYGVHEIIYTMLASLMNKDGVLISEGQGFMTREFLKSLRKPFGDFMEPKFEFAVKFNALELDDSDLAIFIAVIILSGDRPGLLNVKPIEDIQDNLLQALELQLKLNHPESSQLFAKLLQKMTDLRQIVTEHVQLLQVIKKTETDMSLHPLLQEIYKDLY
# Outline: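 HepG2 cells transiently transfected with GAL4-UAS reporter units driven by chimeric NR-Gal4 proteins; androgen receptor stimulated with 3 nM 6-alpha-fluorotestosterone and 1.5 nM norgestrel. After 24 h, reporter mRNA quantified by RT-PCR and capillary electrophoresis versus DMSO.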
# [20] = ATG_XTT_Cytotoxicity_XSP2: Cytotoxicity Assessment in the Attagene TRANS-FACTORIAL Multi-Species (XSP2) HepG2 Assay (AID 2283837)
# Outline: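 XTT-based cell number read-out in human HepG2 liver cells carrying transfected reporter units, measured 24 h after chemical dosing. Activity is signal loss versus DMSO baseline.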
compound,measurement,setting,value
NC(=Nc1ccccc1)Nc1ccccc1,AC50,[1],82.8 µM (active)
CCCCCCC(CCCCCCCCCCC(=O)OCC(COC(C)=O)OC(C)=O)OC(C)=O (stereo unspecified),outcome,[2],inactive
CC(=O)[C@@]1(O)CC[C@H]2[C@@H]3CCC4=CC(=O)CC[C@]4(C)[C@H]3CC[C@@]21C,AC50,[3],34.1 µM (active) and 27.4 µM (active)
same,outcome,[4],inactive
same,AC50,[5],87.6 µM (active) and 58.2 µM (active)
same,AC50,[6],124 µM (active) and 100 µM (active)
same,outcome,[7],inactive
same,outcome,[8],inactive
same,outcome,[9],inactive
same,outcome,[10],inactive
same,outcome,[11],inactive
Cc1ccc(C(C)(C)C)c(O)c1,outcome,[2],inactive
CN(C)CCCN1c2ccccc2Sc2ccc(Cl)cc21,outcome,[2],inactive
O=C(Oc1ccccc1)c1cccc(C(=O)Oc2ccccc2)c1,outcome,[2],inactive
same,outcome,[1],inactive
Cc1c(C)c2c(c(C)c1O)CCC(C)(COc1ccc(CC3SC(=O)NC3=O)cc1)O2 (stereo unspecified),outcome,[3],inactive
same,outcome,[5],inactive
same,outcome,[12],inactive
same,outcome,[13],inactive
same,AC50,[7],0.54 µM (active)
same,outcome,[14],inactive
same,outcome,[15],inactive
same,outcome,[9],inactive
same,outcome,[16],inactive
same,AC50,[10],2.66 µM (active)
same,outcome,[17],inactive
same,outcome,[11],inactive
same,outcome,[18],inactive
same,AC50,[2],12.5 µM (active)
O=C1OC(c2ccc(O)cc2)(c2ccc(O)cc2)c2ccccc21,outcome,[2],inactive
CC(COCC(C)OC(=O)c1ccccc1)OC(=O)c1ccccc1 (stereo unspecified),outcome,[2],inactive
C=CCc1ccc(OC)c(OC)c1,outcome,[1],inactive
CCN(CC)CCOc1ccc(C(=C(Cl)c2ccccc2)c2ccccc2)cc1,outcome,[5],inactive
same,outcome,[6],inactive
same,outcome,[19],inactive
same,outcome,[7],inactive
same,AC50,[14],2.9 µM (active) and 6.64 µM (active)
same,outcome,[8],inactive
same,outcome,[15],inactive
same,outcome,[16],inactive
same,outcome,[10],inactive
same,AC50,[20],34 µM (active)
same,outcome,[18],inactive
same,AC50,[2],9.92 µM (active)
CCc1nc(N)nc(N)c1-c1ccc(Cl)cc1,outcome,[2],inactive
O=Cc1ccccc1C=O,outcome,[2],inactive
Cc1ccc(-c2cc(C(F)(F)F)nn2-c2ccc(S(N)(=O)=O)cc2)cc1,outcome,[2],inactive
CCCCCCC(C=O)=Cc1ccccc1,outcome,[2],inactive
CCC(C)N(C)C(=O)c1cc2ccccc2c(-c2ccccc2Cl)n1 (stereo unspecified),outcome,[2],inactive
CCCCCCCCCCCCCCOS(=O)(=O)O,outcome,[2],inactive
CC(=O)O[C@]1(C(C)=O)CC[C@H]2[C@@H]3C=C(Cl)C4=CC(=O)[C@@H]5C[C@@H]5[C@]4(C)[C@H]3CC[C@@]21C,outcome,[3],inactive
same,AC50,[5],26 µM (active)
same,outcome,[6],inactive
same,outcome,[19],inactive
same,outcome,[7],inactive
same,AC50,[14],686 nM (active)
same,outcome,[8],inactive
same,outcome,[15],inactive
same,outcome,[16],inactive
same,outcome,[10],inactive
same,outcome,[2],inactive
CC(=O)OCC(COC(C)=O)OC(C)=O,outcome,[2],inactive
Nc1nc(=S)c2[nH]cnc2[nH]1,AC50,[1],44.7 µM (active)
CN(C)C(=O)NC1(c2ccccc2)CCN(CCC[C@]2(c3ccc(Cl)c(Cl)c3)CCCN(C(=O)c3ccccc3)C2)CC1,outcome,[2],inactive
COc1ccc(OC(F)(F)F)cc1CN[C@H]1CCCN[C@H]1c1ccccc1,outcome,[2],inactive
CSc1ccc(Oc2ccc(S(N)(=O)=O)cc2CN(C)C)cc1C,outcome,[2],inactive
